Experimental data as given in ChEMBL document CHEMBL4513216, “Probing the Open Global Health Chemical Diversity Library for Multistage-Active Starting Points for Next-Generation Antimalarials” (ACS Infect Dis, 2020).
The whole screen tested about 69,000 compounds, of which about 8,600 (12%) showed an effect of 50% or more. This excerpt belongs to a sample that is enriched for strong results.

system: Plasmodium berghei; experiment: Screen against P. berghei liver stage (PbLuc), transformed with Luciferase, at 10uM; format: functional, HepG2; settings: tested at 10 uM

Row | SMILES | INHIBITION [%]
1 | CCN(CC1CCOC1)C(=O)c1ccc(N2CCOCC2)c(F)c1 (centres undefined) | 66.2
2 | Cc1ccnc(C2(C)CCCN2C(=O)c2cnccn2)n1 (centres undefined) | 6.32
3 | COc1cccc(Nc2nc(C3CCNCC3)c3sc(C)c(C)n23)c1 | 23.12
4 | CCOC(=O)C1CCCN(Cc2cc(C#N)n(C)c2C)C1 (centres undefined) | 24.7
5 | Cc1ccsc1CN1CCC(c2nnc(Cn3cccn3)n2C)CC1 | 25.4
6 | Cc1ccccc1C1(C(=O)NCCN2CCCC2)CCOCC1 | 44.8
7 | Cc1noc(C)c1S(=O)(=O)NC(=O)COc1ccc(C(C)C)cc1 | 4.1
8 | CC(C)c1noc(CN2CCCC2c2noc(C(C)C)n2)n1 (centres undefined) | 29.2
9 | Cc1ccc(CN2CC[C@H](c3nnc(-c4ccco4)o3)C2)cc1 | -33
10 | Cc1ccc(CC(=O)N2Cc3nccn3CC(CN(C)C)C2)cc1 (centres undefined) | 10.1
11 | Cc1ccccc1CN(CCN(C)C)Cc1ccccc1C(=O)O | 2.18
12 | CCc1cnc(CN(C)C(=O)Nc2cnn(CC3CCCO3)c2)s1 (centres undefined) | 51.4
13 | CCN1CCCC12CCN(Cc1cccnc1OC)CC2 | 42.3
14 | C1CCC(NCC2(N3CCOCC3)CCSC2)C1 (centres undefined) | 30.8
15 | O=C(Cc1ccsc1)N1CCC(c2n[nH]c3nccnc23)CC1 | -0.902
16 | CC(C)(Cn1cnc(-c2ccccc2)c1-c1ccco1)N1CCOCC1 | 51.7
17 | Cc1ccc(C(=O)NC(C)Cn2cccn2)c(=O)[nH]1 (centres undefined) | 42.6
18 | CN1CC[C@H](N(Cc2ccccc2)CC2CC2)C[C@H](O)C1 | 23.7
19 | CC(C)N1CCC(N2CCN(C3CCCCC3)CC2CCO)CC1 (centres undefined) | 22
20 | O=C1NC2(CCN(C(=O)c3ccccc3)CC2)CC1c1cccnc1 (centres undefined) | -8.19
21 | COc1ccc(C2Nc3cc(Cl)ccc3C3=NCCN32)cc1OC (centres undefined) | 72.8
22 | CC1COCCN1c1ncnc2sccc12 (centres undefined) | 49.1
23 | O=C(c1cc(-n2cccn2)ccn1)N1CCOc2ncccc21 | 30.5

Row | SMILES | INHIBITION [%]
24 | COc1cc2nc(NCc3scnc3C)nc(N)c2cc1OC | 45
25 | Cc1nc(CN(C)C2CCN(CCn3cc(C#N)cn3)C2)no1 (centres undefined) | 53.9
26 | FC1(F)CCN(Cc2cccnc2)CC12CCN(c1cnccn1)C2 (centres undefined) | -20.1
27 | CNS(=O)(=O)c1cccc(C(C)NCc2ccc(C)c(C)c2)c1 (centres undefined) | 62.8
28 | CS(=O)(=O)Cc1nc(CNc2c(F)cc(F)cc2F)cs1 | 40.4
29 | O=C(c1ccccn1)N1CCc2ncc(Cn3cccn3)n2CC1 | -14.2
30 | COc1ccc(NC(=O)C(C)(C)C)cc1OCc1cccnc1 | 43.4
31 | CCC(=O)N(c1ccc(C(=O)OC)cc1C)C(C)C | 20.9
32 | Cc1nccn1CC1CCCN(S(=O)(=O)c2cnn(C)c2)C1 (centres undefined) | 42.5
33 | CN1C(=O)C2(CCN(CC3CC3)CC2)c2ccccc21 | 30.7
34 | CCOCC1CN(Cc2ccc3c(c2)OCO3)Cc2ncn(C)c21 (centres undefined) | 23.3
35 | CCn1cc(CN2CCCN(C(=O)c3cccc(C#N)c3)CC2)cn1 | -73.1
36 | CN(C)S(=O)(=O)N1CC[C@]2(O)CCN(c3cc(C#N)ccn3)C[C@@H]2C1 | 36.5
37 | CC(C)(O)CN1CC(C)(C)CN(C(=O)CCc2ccccc2)CC1=O | 44.9
38 | CCCn1nc2c(cc1=O)CN(Cc1nc(C)c3ccccc3n1)CC2 | 34.6
39 | FC(F)CNc1cnc(C2CCCN2)cn1 (centres undefined) | 5.15
40 | CCCc1nc2c(c(C)c(C)n2Cc2ccncc2)c(N)c1CC | 77.9
41 | COC(=O)CCNC(=O)c1cnc(Cc2ccc(F)cc2)s1 | 18.3
42 | CCS(=O)(=O)N1CCO[C@H]2[C@H](OCCCn3cccn3)CC[C@@H]21 | -0.182
43 | CC(NC(=O)CCn1cccn1)c1cccs1 (centres undefined) | 61.5
44 | CC(C)(CN1C[C@H](Nc2ncccn2)[C@@H](C2CC2)C1)N1CCOCC1 | 2.15
45 | COc1ccc(CNC(=O)N2CCOCC2C2CC2)c(C)c1 (centres undefined) | 17.4
46 | CSc1c(CC(=O)O)n(C)c2ccccc12 | -9.98

Row | SMILES | INHIBITION [%]
47 | CC(C)N(C)C(=O)C1CCC(=O)N(CCc2cccc(F)c2)C1 (centres undefined) | 52.3
48 | Cc1nc(C)n(CC2CCCN2Cc2cn3cc(Cl)ccc3n2)n1 (centres undefined) | 15.3
49 | Cn1nc(CN2CCCCC2)c2c1CN(C(=O)Nc1cccc(F)c1)C2 | 79.6
50 | CCCc1nnc(NC(=O)Cc2c(C)nc(C)[nH]c2=O)s1 | 16.585
51 | CC(C)CN1CCc2[nH]cnc2C12CCN(C(=O)c1ccc[nH]1)CC2 | 33.4
52 | CN(CCc1ccccn1)C(=O)CCC1CCCN(S(C)(=O)=O)C1 (centres undefined) | 15.3
53 | CC1c2cc(F)ccc2CCN1C(=O)c1[nH]c(=O)[nH]c(=O)c1N (centres undefined) | 33.4
54 | CS(=O)(=O)N1CCC2(CC1)CC(Oc1ccccn1)CO2 (centres undefined) | 10.7
55 | CN1CCN(Cc2ccccc2CNC(=O)c2ccc(Cl)cc2F)CC1 | 55.4
56 | Cc1nnc(N2CC[C@H]3C[C@@H](C(=O)N4CCCC4)O[C@H]3C2)s1 | -0.388
57 | CSCC[C@@H]1CN2CCC[C@H]2CN1Cc1coc2ccc(Cl)cc2c1=O | 7.11
58 | Fc1cccc2ncnc(NCCCc3ccncc3)c12 | 73
59 | CC(=O)c1ccc(C(=O)N2C[C@@H](CN3CCCC3)[C@@H](CO)C2)cc1 | 32.5
60 | Cc1cc(S(=O)(=O)N(CC(N)=O)CC(C)C)ccc1Br | 60.3
61 | COc1c(CNC2CCc3cc(Cl)ccc32)c(C)nn1C (centres undefined) | 59
62 | CN(C)c1cccc(C2CCCN2S(=O)(=O)c2cn(C)cn2)n1 (centres undefined) | -52.6
63 | COc1ncccc1CNC(=O)c1c(C)oc(C)c1C | 5.1
64 | Cc1occc1C(=O)N1C[C@@H](C(=O)NCc2ccco2)C[C@H]2OCC[C@H]21 | 32.2
65 | c1cnn(CCNCc2nnc(C3CC3)o2)c1 | 53.5
66 | COc1ccc(-c2nc(CN3CC(n4cc(C)cn4)C3)no2)cc1 | 90.1
67 | Cc1nc(CNCc2ccc(N3CCC(CO)CC3)nc2)cs1 | -11.6
68 | O=C(NC1(c2cccc(F)c2)CCOCC1)c1ccoc1 | 18.5
69 | CCn1cnnc1CNC(=O)N1CCC(O)CC1 | 17.4

Row | SMILES | INHIBITION [%]
70 | COc1cccc(CNC(=O)C(C)N2CC(n3nc(C)cc3C)C2)c1 (centres undefined) | 39.8
71 | CCN(C(=O)CCn1cccn1)C1CC1 | 36.2
72 | COc1ccc(CN2CC[C@@]3(C2)[C@H](O)CN(C)S3(=O)=O)cc1F | 20.7
73 | O=C(NCCc1cccnc1)Nc1cc(C(F)(F)F)c[nH]c1=O | -12.6
74 | NC(=O)C(CNC(=O)COCC(F)(F)F)Cc1ccc(F)cc1 (centres undefined) | 17.4
75 | CC(C)N(C)C(=O)C1CCN(Cc2cc3c(cc2O)CCC3)CC1 | 33.6
76 | Cc1cccc(N2CC3(CCN(c4nncs4)C3)CC2=O)c1 (centres undefined) | 14.5
77 | Cn1ncc2c(NCCOc3ccc(F)cc3)nc(C3CCCC3)nc21 | 77.1
78 | Cn1c(=O)oc2ccc(NC(=O)N3CCc4ccccc4C3)cc21 | -3.43
79 | Cc1cccc(Nc2cccc(C3CCCN(Cc4ncc[nH]4)C3)n2)n1 (centres undefined) | 64.1
80 | CO[C@H]1CCN(Cc2cnn(C)c2)[C@@H]2CN(Cc3ccncc3)C[C@H]12 | 7.31
81 | CN1CCOC(CN(C(=O)CCc2ccco2)c2nccs2)C1 (centres undefined) | 43.3
82 | O=C(c1ccc(=O)[nH]c1)N1CCC(Oc2cccc(C(F)(F)F)c2)CC1 | 50.1
83 | CC(C)NC(=O)CCN1CCC(C(=O)c2cc(F)ccc2F)CC1 | 69.3
84 | CCc1nc2c(s1)C(N(C)C(C)=O)CCC2 (centres undefined) | 6.33
85 | CC(C)NC(=O)NC[C@H]1OC[C@@H](NCc2ccc(S(C)(=O)=O)cc2)[C@@H]1O | 49.5
86 | O=C(Cc1ccsc1)NCC1OCCc2cn(CC3CC3)nc21 (centres undefined) | -46.6
87 | CCn1cc(CN2C[C@@H]3CCCN3C[C@@H]2CCSC)cn1 | 24.4
88 | CC(C)c1nc(O)c2nnn(C[C@H]3CCCN(Cc4cccs4)C3)c2n1 | 2.55
89 | O=C(CC1CC1)N1C[C@@H]2CN(c3ccccc3)C(=O)[C@@H]2C1 | -15.9
90 | CCc1nc2ccccc2c(=O)n1CC1(O)CCN(C(=O)COC)CC1 | 7.52
91 | CSCC(C)(O)CNc1cccc(F)c1C#N (centres undefined) | 56.5
92 | CC(=O)N1CCC2(CC1)COC(COCc1ccccn1)C2 (centres undefined) | 14.6

Row | SMILES | INHIBITION [%]
93 | COCCN1CC[C@@H]2CN(Cc3nccn3C)C[C@@H]2C1 | 28.7
94 | COCC(=O)N[C@@H]1CN(Cc2ccc3c(c2)OCCO3)C[C@H]1O | 52
95 | COc1cc2c(c(OC)c1OC)CCN(CCn1nc(C)cc1C)CC2 | 36.3
96 | Cc1nc(CN2CCN(C(=O)NC(C)Cn3ccnc3)CC2)cs1 (centres undefined) | -28.2
97 | Cc1ccc(CN2C[C@@H]3COC[C@@H](CC(=O)N4CCOCC4)[C@@H]3C2)s1 | -3.52
98 | CC(=O)N1CCCC1c1cccc(NCc2ccccc2F)n1 (centres undefined) | 64.1
99 | CC(C)[C@]1(O)CN(C(=O)COCC(N)=O)C[C@H]1C | 10.6
100 | Cc1cc(Cl)ccc1C(=O)N1C[C@H](C2CC2)[C@@H](N)C1 | 32.2
101 | CC1=Nc2c(c(=O)[nH]n2C(C)C)C(c2ccc3ncccc3c2)S1 (centres undefined) | 80
102 | Cc1occc1C(=O)N1CCCS1(=O)=O | 35.7
103 | Cc1nc(CNCc2cccc(OC34CCCN(CC3)C4)c2)n[nH]1 (centres undefined) | 31.15
104 | CC1CCc2n[nH]c(C(=O)NCCCc3ccco3)c2C1 (centres undefined) | 6.32
105 | O=C(Nc1ccc2c(ccn2CCN2CCOCC2)c1)c1ccncc1 | -35.8
106 | O=C(NCCNc1ccc(C(F)(F)F)cn1)c1ccc(Cl)cc1F | 29.4
107 | Cn1nnc2c1CCN(S(C)(=O)=O)C2COCc1ccccc1 (centres undefined) | 53
108 | CN(C)C[C@H]1C[C@@H]2CN(C(=O)c3ccno3)C[C@@H]2O1 | 34.9
109 | CCOCCc1nc(Cc2ccccc2)n[nH]1 | 10.3
110 | CC(C)c1nc(CNc2ccc(CNS(C)(=O)=O)cc2)cs1 | -72.8
111 | Cc1nc(CN2Cc3nccn3CC(CN3CCOCC3)C2)cs1 (centres undefined) | -40.1
112 | c1cnc(N2CCOCC3(CN(Cc4nccs4)CCO3)C2)nc1 (centres undefined) | -34.7
113 | CCNC(c1ccc(Cl)cc1)c1cccnc1 (centres undefined) | 3.15
114 | CCn1nc2c(cc1=O)CN(c1ncnc3ccsc13)CC2 | 93.6
